Sampled rows, rich in hits. Any-hit rate of the full collection: about 6.7%.
BoNT-F LC inh – BoNT F light chain protease inhibition; actives 0.22% (n = 360,000); inhibition, % at 10 µM; Multiplex microsphere protease cleavage assay, flow cytometry; in the data active = inhibition above about 35%, passing the limit was not always enough; inconclusive = no clear call, values can overlap the other calls
Bead autofluor – counter-screen for toxin protease inhibitors: compound fluorescence | compound autofluorescence counterscreen, microsphere flow cytometry; hits give high values | fluorescence intensity (no concentration beside the values) | actives 3.1% (n = 360,000); in the data active = fluorescence intensity above about 16000; inconclusive = no clear call, values can overlap the other calls
Mtb FBA inh – Mtb fructose-bisphosphate aldolase inhibition; P9WQA3; purified M. tuberculosis FBA, fluorescence read-out; inhibition, % at 1 µM; actives 2.3% (n = 360,000); AID 588726; in the data active = inhibition above about 27%
BoNT A protease – blocks Botulinum neurotoxin A light chain protease; actives 0.17% (n = 360,000); inhibition, % at 10 µM; multiplex microsphere protease substrate cleavage, flow cytometry; AID 588499
GDH-TPI counter-1 – GDH-TPI coupled enzyme inhibition counter-screen; GDH-TPI coupled enzyme counterscreen, NADH absorbance; inhibition, % at 4.8 µM; actives 1.2% (n = 360,000); AID 588335; in the data active = inhibition above about 30%
Anthrax LF prot – inhibitors of Bacillus anthracis lethal factor protease; multiplex microsphere protease cleavage assay, LF; actives 0.12% (n = 360,000); inhibition, % at 10 µM; P15917
Target sequence (P15917 whole entry, looked up): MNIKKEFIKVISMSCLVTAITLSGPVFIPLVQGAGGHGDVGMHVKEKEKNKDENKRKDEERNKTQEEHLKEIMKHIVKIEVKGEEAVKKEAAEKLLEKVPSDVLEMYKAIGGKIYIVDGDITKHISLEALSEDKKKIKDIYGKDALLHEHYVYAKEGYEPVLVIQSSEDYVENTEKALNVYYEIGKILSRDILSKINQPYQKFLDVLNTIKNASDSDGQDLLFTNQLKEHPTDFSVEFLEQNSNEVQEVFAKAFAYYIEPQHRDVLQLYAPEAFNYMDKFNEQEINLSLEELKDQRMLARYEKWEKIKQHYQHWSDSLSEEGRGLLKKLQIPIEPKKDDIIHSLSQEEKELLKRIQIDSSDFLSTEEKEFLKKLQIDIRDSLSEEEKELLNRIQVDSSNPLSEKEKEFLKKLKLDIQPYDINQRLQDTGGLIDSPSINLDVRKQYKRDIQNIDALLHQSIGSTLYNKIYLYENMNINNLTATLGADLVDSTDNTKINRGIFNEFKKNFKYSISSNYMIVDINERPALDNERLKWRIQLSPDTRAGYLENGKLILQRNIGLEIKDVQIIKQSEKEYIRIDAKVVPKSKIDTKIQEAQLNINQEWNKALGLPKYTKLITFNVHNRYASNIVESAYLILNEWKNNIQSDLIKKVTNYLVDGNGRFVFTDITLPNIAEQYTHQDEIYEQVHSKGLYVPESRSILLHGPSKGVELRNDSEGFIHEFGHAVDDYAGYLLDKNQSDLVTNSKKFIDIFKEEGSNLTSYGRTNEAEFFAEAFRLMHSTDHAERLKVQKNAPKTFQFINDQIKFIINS
Mtb FBA inh conf – confirmation of M. tuberculosis fructose-bisphosphate aldolase inhibitors. purified M. tuberculosis FBA, fluorescence read-out. actives 78% (n = 5,600). inhibition, % at 1 µM. shares compounds with Mtb FBA inh; in the data active = inhibition above about 27%
GDH-TPI counter-2 – counter-screen for M. tuberculosis FBA inhibitors: GDH-TPI coupled enzyme inhibition | shares compounds with Mtb FBA inh | GDH-TPI coupled enzyme counterscreen, fluorescence | inhibition, % at 1 µM | actives 81% (n = 5,600); in the data active = inhibition above about 10%
GDH-TPI DR – inhibits GDH-TPI coupling enzymes in dose response; shares compounds with Mtb FBA inh; GDH-TPI coupled enzyme assay, fluorescence, artifact counterscreen; IC50, µM; actives 79% (n = 170); call rule not given here
Numbers stand for hits; - = inactive; ? = inconclusive; . = no result given; + = active, no number. Rule as the data show it, unless noted: active = inhibition above about 30%; inconclusive = no clear call, values can overlap the other calls; inactive = below that.

SMILES	BoNT-F LC inh	Bead autofluor	Mtb FBA inh	BoNT A protease	GDH-TPI counter-1	Anthrax LF prot	Mtb FBA inh conf	GDH-TPI counter-2	others
CCOC(=O)c1[nH]nc(-c2c(O)cc(C)cc2O)c1-c1csc(C)n1	-	-	-	-	-	-	.	.
O=C(NN1CCOCC1)c1ccc(Cl)cc1Cl	-	-	-	-	-	-	.	.
COc1cccc2cc(-c3n[nH]c(=S)n3C)oc12	-	-	42	-	-	-	-	-
COc1ccc(C)cc1NC(=O)CSCc1ccccc1C	-	-	-	-	-	-	.	.
O=C(Nc1ccc(Cl)c(Cl)c1)Nc1ccccc1C(=O)O	-	-	52.5	-	-	-	34.5	19.4
CCC(=O)Nc1ccc(S(=O)(=O)Nc2cccnc2)cc1	-	-	-	-	-	-	.	.
O=[N+]([O-])c1ccc(NN=Cc2cccc3ccccc23)cc1	-	-	-	-	-	-	.	.
C/C(=N/NC(=O)CCc1c(C)n[nH]c1C)c1cccc([N+](=O)[O-])c1	?	-	-	-	-	-	.	.
CCOC(=O)Cc1cc(=O)n2[nH]c(C)c(-c3ccccc3)c2n1	-	-	39	-	-	-	96	77
COc1cccc(-c2ccc3nccn3c2)c1	-	-	-	-	-	-	.	.
Cc1cc(C)c(C(=O)/C=C/c2cccs2)c(=O)[nH]1	-	-	-	-	-	-	.	.
NS(=O)(=O)c1ccc(N2CCCCCC2)c([N+](=O)[O-])c1	-	-	-	-	-	-	.	.
COc1ccccc1NS(=O)(=O)c1cccc(NC(=O)c2nn(C)c(=O)c3ccccc23)c1	.	.	-	.	-	.	.	.
CCc1ccc(NC(=O)CC2NCCNC2=O)cc1 (stereo unspecified)	-	-	-	-	-	-	.	.
C=CCNc1nc(Nc2ccc(-c3nc4ccccc4o3)cc2)nc(N2CCOCC2)n1	-	-	97.0	-	35.3	-	-	-	GDH-TPI DR=0.493
C/C(N)=C(/C#N)C(=O)COC(=O)c1cccc2ccccc12	-	-	27.7	-	-	-	73.3	54.5
COc1ccc(NC(=O)C2CCCCN2S(=O)(=O)c2ccc(F)cc2)cc1 (stereo unspecified)	-	-	-	-	-	-	.	.
CCn1c(=O)c(-c2ccccc2)c(O)c2ccccc21	-	-	-	-	-	-	.	.
COc1cc2c(cc1OC)[C@H](C)N(C(=S)Nc1ccc(F)cc1)CC2	-	-	-	-	-	-	.	.
COc1ccc(NC(=S)N2CCCCC2c2cccnc2)cc1 (stereo unspecified)	-	-	-	-	-	-	.	.
CCOc1ccc(-c2cc(C(=O)N3CCC4(CC3)OCCO4)c3ccccc3n2)cc1	.	.	-	.	-	.	.	.
CC(C)c1ccc(C2NC(=O)NC3=C2CCc2ccccc23)cc1 (stereo unspecified)	-	-	32	-	-	-	63	35
CN1CCN(c2c(F)cc3c(=O)c(C(=O)O)cn4c3c2SCC4)CC1	-	-	28.1	-	-	-	+	+
COC(=O)C1=CN(Cc2ccc(OC)c(OC)c2)C=C(C(=O)OC)C1c1ccc(O)cc1	-	-	63.6	-	-	-	+	+
CC(NC(=O)COC(=O)C12CC3CC(CC(Br)(C3)C1)C2)c1ccccc1 (stereo unspecified)	-	-	-	-	-	-	.	.
SMILES	BoNT-F LC inh	Bead autofluor	Mtb FBA inh	BoNT A protease	GDH-TPI counter-1	Anthrax LF prot	Mtb FBA inh conf	GDH-TPI counter-2	others
Cn1c(=O)c2nc(-c3ccccc3)oc2c2ccccc21	-	-	99	-	-	-	91	60
CCOc1ccccc1Oc1c(C)oc2c(CN3CCN(CCO)CC3)c(O)ccc2c1=O	-	-	80.3	-	-	-	-	-
O=C(N/N=C/c1cccnc1)c1cc(-c2cccs2)nc2ccccc12	-	-	56	-	-	-	51	50
O=C(c1cccc([N+](=O)[O-])c1)N1CCN(c2ccccn2)CC1	-	-	-	-	-	-	.	.
Cc1ccccc1Cc1c(C)nc2nc(SCC(=O)NCCCN3CCCC3)nn2c1C	-	-	-	-	-	-	.	.
CS(=O)(=O)N(CC(=O)N1CCN(c2ccccc2F)CC1)C1CCCCC1	-	-	-	-	-	-	.	.
Nc1c(C(=O)NCC2CCCO2)c2nc3ccccc3nc2n1-c1ccccc1 (stereo unspecified)	-	-	108	-	-	-	87	73
N#C/C(=C\c1c(Cl)cccc1Cl)c1nc2ccccc2[nH]1	-	-	-	-	-	-	.	.
COc1ccc(-c2coc3c(CN4CCOCC4)c(O)ccc3c2=O)cc1	-	-	41.0	-	-	-	63.1	50.3
Fc1cccc(-c2cc3nc(-c4ccccc4)cc(N4CCC5(CC4)OCCO5)n3n2)c1	?	-	53	-	-	-	-	-
Cn1c(=O)c2cc(NC(=S)NC3CC3)ccc2n1Cc1cccc(C(F)(F)F)c1	-	-	29.8	-	-	-	121.0	80.0
CCN(CC)Cc1cc(Nc2ccnc3cc(Cl)ccc23)ccc1O	-	-	-	-	-	-	.	.
Cc1cc(C)c2c(CN3CCN(c4ccccc4F)CC3)cc(=O)oc2c1	-	-	-	-	.	-	.	.
CCCCN1C(=O)CCC(C(=O)O)C1c1ccccc1 (stereo unspecified)	-	-	-	-	-	-	.	.
Nc1c(O)cccc1C(=O)O	-	-	40	-	-	-	+	193
CCCc1cc(=O)oc2cc(OC3CCCCC3=O)ccc12 (stereo unspecified)	-	-	44.7	-	-	-	-	22.0
O=C(NCCO)c1ccc2[nH]c3c(c2c1)CCCC3	-	-	-	-	-	-	.	.
COc1cccc(-n2c(/C=C/c3ccc(O)c(O)c3)nc3ccccc3c2=O)c1	-	-	-	-	-	-	.	.
CCn1c(=O)c2c(nc3n2CCCN3CCc2ccccc2)n(C)c1=O	-	-	-	-	-	-	.	.
CCc1ccc(C(=O)C[n+]2cccc3cc(OC)ccc32)cc1	-	-	41	-	-	-	-	20
COCC(C)NC(=O)CCS(=O)(=O)c1nc(-c2ccc(OC)cc2)cc(C(F)(F)F)n1 (stereo unspecified)	-	-	78	-	36	-	+	+
Cc1ccc(SCc2cn3cccnc3n2)cc1	-	-	-	-	-	-	.	.
CCOC(=O)c1sc2nc(CC(=O)OC)nc(NCc3ccc(F)cc3)c2c1C	-	16799	32	-	-	-	+	148
Cc1cc(C)cc(NC(=S)Nc2cccc3ccccc23)c1	-	-	42	-	-	-	147	129
